# Shown is part of a subset that was picked to be rich in the strongest signals.
# Tests used:
# Assay in all cases: glycan array binding signal (z-score within array); higher = stronger binding
# Conditions in all cases: glycan notation: IUPAC condensed, linker removed
# [1] = system: Fuc(a1-2)Gal(b1-3)GalNAc(b1-3)Gal
# Summary of the method: (§1)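 The binding signal is a Z-score computed within each array. Data were drawn from 3228 arrays in the Consortium for Functional Glycomics database, restricted to those with a known protein sequence. Scores were averaged over arrays of the same protein sequence at different concentrations or buffers, and over linkers, and negative values can be taken as non-binding.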
# [2] = system: Fuc(a1-2)Gal(b1-3)GlcNAc(b1-2)Man(a1-3)[Fuc(a1-2)Gal(b1-3)GlcNAc(b1-2)Man(a1-6)]Man(b1-4)GlcNAc(b1-4)GlcNAc
# Summary of the method: as §1
# [3] = system: Fuc(a1-2)Gal(b1-4)GlcNAc(b1-2)Man(a1-3)[Fuc(a1-2)Gal(b1-4)GlcNAc(b1-2)Man(a1-6)]Man(b1-4)GlcNAc(b1-4)[Fuc(a1-6)]GlcNAc
# Summary of the method: as §1
# Fuc(a1-2)Gal(b1-3)GalNAc = system: Fuc(a1-2)Gal(b1-3)GalNAc
# Summary of the method: as §1
# [4] = system: Fuc(a1-2)Gal(b1-3)GlcNAc(b1-2)Man(a1-3)[Fuc(a1-2)Gal(b1-3)GlcNAc(b1-2)Man(a1-6)]Man(b1-4)GlcNAc(b1-4)[Fuc(a1-6)]GlcNAc
# Summary of the method: as §1
# Fuc(a1-2)Gal(b1-4)Glc6S = system: Fuc(a1-2)Gal(b1-4)Glc6S
# Summary of the method: as §1
# [5] = system: Fuc(a1-2)Gal(b1-4)GlcNAc(b1-3)GalNAc
# Summary of the method: as §1
# [6] = system: Fuc(a1-2)Gal(b1-3)GlcNAc(b1-3)GalNAc
# Summary of the method: as §1
# [7] = system: Fuc(a1-2)Gal(b1-3)GlcNAc(b1-3)[Gal(b1-4)GlcNAc(b1-6)]Gal(b1-4)Glc
# Summary of the method: as §1
# [8] = system: Fuc(a1-2)Gal(b1-3)[Fuc(a1-4)]GlcNAc
# Summary of the method: as §1
# [9] = system: Fuc(a1-2)Gal(b1-4)GlcNAc(b1-2)[Fuc(a1-2)Gal(b1-4)GlcNAc(b1-4)]Man(a1-3)[Fuc(a1-2)Gal(b1-4)GlcNAc(b1-2)Man(a1-6)]Man(b1-4)GlcNAc(b1-4)GlcNAc
# Summary of the method: as §1
# Fuc(a1-2)Gal(b1-3)GlcNAc = system: Fuc(a1-2)Gal(b1-3)GlcNAc
# Summary of the method: as §1
# [10] = system: Fuc(a1-2)Gal(b1-3)[Fuc(a1-4)]GlcNAc(b1-2)Man(a1-3)[Fuc(a1-2)Gal(b1-3)[Fuc(a1-4)]GlcNAc(b1-2)Man(a1-6)]Man(b1-4)GlcNAc(b1-4)[Fuc(a1-6)]GlcNAc(b1-4)[Fuc(a1-6)]GlcNAc
# Summary of the method: as §1
# [11] = system: Fuc(a1-2)Gal(b1-3)GlcNAc(b1-3)[Fuc(a1-3)[Gal(b1-4)]GlcNAc(b1-6)]Gal(b1-4)Glc
# Summary of the method: as §1
# [12] = system: Fuc(a1-2)Gal(b1-3)[Fuc(a1-4)]GlcNAc(b1-2)Man(a1-3)[Fuc(a1-2)Gal(b1-3)[Fuc(a1-4)]GlcNAc(b1-2)Man(a1-6)]Man(b1-4)GlcNAc(b1-4)GlcNAc
# Summary of the method: as §1
# [13] = system: Fuc(a1-2)Gal(b1-3)GlcNAc6S
# Summary of the method: as §1
# [14] = system: Fuc(a1-2)Gal(b1-4)GlcNAc(b1-3)Gal(b1-4)GlcNAc(b1-2)Man(a1-3)[Fuc(a1-2)Gal(b1-4)GlcNAc(b1-3)Gal(b1-4)GlcNAc(b1-2)Man(a1-6)]Man(b1-4)GlcNAc(b1-4)GlcNAc
# Summary of the method: as §1
# [15] = system: Fuc(a1-2)Gal(b1-4)GlcNAc(b1-3)Gal(b1-4)GlcNAc(b1-3)Gal(b1-4)GlcNAc
# Summary of the method: as §1
# [16] = system: Fuc(a1-2)Gal(b1-4)GlcNAc(b1-3)Gal(b1-4)GlcNAc
# Summary of the method: as §1
# [17] = system: Fuc(a1-2)Gal(b1-3)GlcNAc(b1-3)[Fuc(a1-2)Gal(b1-3)GlcNAc(b1-6)]GalNAc
# Summary of the method: as §1
substance,measurement,setting,value
AgI/IIC123-GFP (Streptococcus mutans),glycan array binding signal (z-score),[1],-0.278
same,glycan array binding signal (z-score),[2],-0.189
same,glycan array binding signal (z-score),[3],-0.573
"SiiE (Salmonella typhimurium), A0A0H3NVH0",glycan array binding signal (z-score),Fuc(a1-2)Gal(b1-3)GalNAc,-1.18
same,glycan array binding signal (z-score),[4],2.35
same,glycan array binding signal (z-score),Fuc(a1-2)Gal(b1-4)Glc6S,3.24
same,glycan array binding signal (z-score),[5],-0.206
AgI/II Vhelical-GFP (Streptococcus mutans),glycan array binding signal (z-score),[6],-0.178
same,glycan array binding signal (z-score),[7],-0.296
same,glycan array binding signal (z-score),[8],-0.149
same,glycan array binding signal (z-score),[9],-0.246
"Wza (Escherichia coli), P0A930",glycan array binding signal (z-score),Fuc(a1-2)Gal(b1-3)GlcNAc,0.769
same,glycan array binding signal (z-score),[9],0.441
Actinohivin (Actinomycete K97),glycan array binding signal (z-score),[10],0.06
"SpGH101 (Streptococcus pneumoniae), Q8DR60",glycan array binding signal (z-score),[11],-0.216
same,glycan array binding signal (z-score),[12],0.018
LcI (Legionella pneumophila),glycan array binding signal (z-score),[1],4.24
same,glycan array binding signal (z-score),[13],1.6
same,glycan array binding signal (z-score),[3],0.257
same,glycan array binding signal (z-score),[14],3.4
"BambL (Burhholderia ambifaria), Q0B4G1",glycan array binding signal (z-score),[6],-0.211
same,glycan array binding signal (z-score),[15],3.79
same,glycan array binding signal (z-score),[16],3.14
same,glycan array binding signal (z-score),[5],-0.033
Epa22,glycan array binding signal (z-score),[6],-0.565
same,glycan array binding signal (z-score),[17],-0.12
same,glycan array binding signal (z-score),[10],0.488
"GspB (Streptococcus gordonii), Q939N5",glycan array binding signal (z-score),[15],0
